Test results taken from PubChem BioAssay (NCI).
The panel holds about 83,000 compounds, 20% with a hit somewhere; the sample as a whole holds those more often.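 Single-concentration screen, 48 h exposure, 96-well plates. Endpoint: percent growth. Below 10 = active.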 Unmarked numbers belong to inactive results. Active and inactive are the calls of the source.

Columns and labels:
Assay in all cases: NCI-60 one-dose screen, 48 h (100 = growth as untreated, 0 = no growth, -100 = all killed)
Details in all cases: 10 µM
[1] = test system: NCI-H23 lung
[2] = test system: NCI-H226 lung
[3] = test system: NCI-H322M lung
[4] = test system: HOP-62 NSCLC
[5] = test system: NCI-H460 lung
[6] = test system: HOP-92 NSCLC
[7] = test system: NCI-H522 lung
[8] = test system: A549/ATCC NSCLC
[9] = test system: 786-0 renal
[10] = test system: COLO 205 colon
[11] = test system: DU-145 prostate
[12] = test system: K-562 leukemia
[13] = test system: MALME-3M melanoma
[14] = test system: MDA-MB-231 breast
[15] = test system: SF-268 CNS
[16] = test system: SF-295 CNS
[17] = test system: SF-539 CNS
[18] = test system: UACC-257 melanoma
[19] = test system: M14 melanoma

Structure (SMILES)	growth [1]	growth [2]	growth [3]	growth [4]	growth [5]	growth [6]	growth [7]	growth [8]	growth [9]	growth [10]	growth [11]	growth [12]	growth [13]	growth [14]	growth [15]	growth [16]	growth [17]	growth [18]	growth [19]
CCNCCCn1c2c(c3cc(OC)c(OC)cc3c1=O)C(=O)c1cc3c(nc1-2)OCO3	-27.2% (active)	-79.7% (active)	35.2%	11.7%	-24.7% (active)	44.4%	35.8%	21.1%	-71.7% (active)	25.7%	12.1%	-18.2% (active)	-93.5% (active)	-91.6% (active)	8.1% (active)	4.2% (active)	-44.1% (active)	45.4%	0.853% (active)
COc1ccc(-c2cc(C(=O)N=Nc3c(O)[nH]c4ccc(Br)cc34)c3ccccc3n2)cc1	5.57% (active)	50.6%	70%	91.6%	5.22% (active)	71.4%	57.7%	61.1%	80.1%	53.2%	19.9%	10.2%	45.9%	-68.2% (active)	64.4%	35.3%	31.7%	102%	42.6%
COc1ccc(-c2cc(-c3cc(C(=O)c4ccccc4)n4ccc(C)cc34)nc(N)c2C#N)cc1	55%	36.4%	83.7%	29.7%	44.5%	-7.39% (active)	71.5%	79.9%	13.5%	73%	77.9%	88.3%	50.8%	34.4%	41.2%	45.2%	7.52% (active)	84.4%	79.8%
CCCn1c(=O)c2[nH]c(-c3ccc(OCc4nc5ccc(C#N)cc5[nH]4)cc3)nc2n(CCC)c1=O	81.5%	51.2%	76.3%	77.9%	66.2%	78.5%	71.1%	79.9%	72.1%	94.9%	79%	41.6%	73.2%	30.8%	80.4%	76.7%	64.9%	99.5%	99.6%
O=C(NO)c1ccc(CNC(=O)[C@H]2Cc3c([nH]c4ccccc34)[C@H](c3ccc(Cl)cc3)N2)cc1	-50.8% (active)	28.2%	28.5%	2.45% (active)	10.3%	-17.1% (active)	-35.2% (active)	24.5%	22.6%	-82.7% (active)	10.7%	9.83% (active)	6.92% (active)	-11.1% (active)	22.6%	-17.4% (active)	2.84% (active)	15.1%	23%
O=C(Nc1cccc(C(F)(F)F)c1)c1cncc(C#Cc2cnc3cccnn23)c1	12.7%	27.1%	71.6%	33.7%	70.7%	7.14% (active)	54.9%	63%	40.1%	82.3%	22.6%	8.07% (active)	28%	27.9%	46.4%	63.5%	31.9%	83.6%	35.5%
C/C(=N\N=C\c1ccc(N(C)C)cc1)c1ccc2c(c1)Nc1ccccc1S2	31.4%	16.8%	79.5%	62.2%	25%	59.5%	48.5%	50.5%	67.5%	60.4%	62%	28.2%	49.9%	52%	62.8%	24.6%	52.8%	64.9%	67.7%
